Laboratory results taken from PubChem BioAssay AID2314 (National Center for Advancing Translational Sciences (NCATS), 2010).
The campaign covered roughly 300,000 compounds. About 37,000 (12%) were called active. What follows is part of a selection rich in actives, with near analogues and random picks from the rest. A number with no mark means an inactive call. Cut-off read from the data, not from the text of the source: active = max response mostly above about 13% (no sharp cut-off); inactive = mostly below about 14%.

Test: Cycloheximide Counterscreen for Small Molecule Inhibitors of Shiga Toxin; note: read at 38.3 µM for the half of the compounds with a filed dose; 0% is about no effect
Details: cell reporter, cycloheximide protein synthesis inhibition counterscreen; stronger effect = higher value
`Cc1ccc(C(c2nnnn2CS(=O)(=O)c2ccc(C)cc2)N2CCC(C)CC2)cc1` (stereo unspecified) showed a max response of 1.26%. `CC(=O)N1CCCc2cc(S(=O)(=O)N3CCCC(C(=O)N4CCN(c5cccc(Cl)c5)CC4)C3)ccc21` (stereo unspecified) gave a max response of 8.4%. Molecule `O=C(CCCn1c(SCC(=O)c2ccc(F)cc2)nc2ccccc2c1=O)NCc1ccco1` has a max response of -0.158%. For `CCn1c(=N)n(CC(=O)c2cccc(OC)c2)c2ccccc21`, the max response was 35.3% (active). `COc1ccc2cc1Oc1ccc(cc1)C[C@H]1c3cc(c(OC)cc3CCN1C)Oc1c(O)c(OC)cc3c1[C@H](C2)N(C)CC3` showed a max response of -1.4%. For `COc1ccc(-c2nnc(SCc3cccnc3)o2)cc1`, the max response was 30.9% (active). `Cc1nc(NC2=NC(C(=O)Nc3ccc(Cl)cc3)CC(=O)N2)nc2ccccc12` (stereo unspecified) showed a max response of -1.93%. Molecule `CCOc1ccc(N=Cc2c(O)n(-c3cccc(C)n3)c(=O)c3ccccc23)cc1` has a max response of 9.6%. In the case of `O=c1c2ccccc2ncn1/N=C/c1ccccc1`, the max response is reported as 40.3% (active). In the case of `Cc1cccc(NC(=S)NC(=O)c2ccc(Br)o2)c1`, the max response is reported as 34.5% (active). `Cc1ccc(OCC(=O)NCCCNC(=O)c2ccco2)cc1C` gave a max response of -3.33%. With `CCOC(=O)N1CCN(C(=O)c2ccccc2N(Cc2ccccc2)S(=O)(=O)c2ccc(OC)cc2)CC1` the max response was -5.35%. Molecule `COc1cc(/C=C2/C(=O)NN(c3cccc(Cl)c3)C2=O)cc(Br)c1O` has a max response of 0.32%. `COC(c1ccccc1)(c1ccccc1)C(Oc1nc(C)cc(C)n1)C(=O)O` (stereo unspecified) showed a max response of -1.54%. In the case of `COc1cc(CC(=O)N2CCC(n3nccc3NC(=O)C3CC3)CC2)cc(OC)c1OC`, the max response is reported as -1.39%. With `CCOc1ccc2nc(C(=O)N3CCCC(C)C3)sc2c1` (stereo unspecified) the max response was 105% (active). Work on `COc1cccc(NC(=O)Cn2cnc3sc(C)c(S(=O)(=O)N4CCN(C)CC4)c3c2=O)c1` yielded a max response of -1.26%. `Cc1n[nH]c(=O)c2c1nnn2Cc1ccc(F)cc1` gave a max response of -2.69%. Work on `CCc1ccc(NC(=O)NC(C)c2ccc3c(c2)OCO3)cc1` (stereo unspecified) yielded a max response of 0.596%. With `Cc1cccc([C@H]2[C@@H]3C=CC[C@@H](C)[C@@H]3C(=O)N2Cc2ccccc2)c1` the max response was -6.21%. In the case of `O=C(c1cc(-c2ccc(Cl)cc2)on1)N1CCN(c2ccccc2)CC1`, the max response is reported as 30.2% (active). `COCCn1cnc2c1c(=O)n(Cc1ccc(Br)cc1)c(=O)n2Cc1ccccc1` gave a max response of -1.88%. Work on `O=C(C1CCN(Cc2ccc(Cl)cc2)CC1)N1CCN(Cc2ccc3c(c2)OCO3)CC1` yielded a max response of -1.07%. In the case of `Cc1ccc(Cl)cc1N1CCN(C(=O)c2cccc3c(=O)c(C)c(-c4ccccc4)oc23)CC1`, the max response is reported as 3.64%. `O=C(NCCNc1ccc([N+](=O)[O-])cc1Cl)c1ccccc1F` showed a max response of 12.9%. Work on `O=C(Nc1cccc(F)c1)NC1CCCc2ccccc21` (stereo unspecified) yielded a max response of -2.71%. With `COc1cc(OC)c2c(c1C(CCN1CCCCC1)c1ccc(N(C)C)cc1)OC(=O)CC2c1ccc(N(C)C)cc1` (stereo unspecified) the max response was -4.1%. Molecule `CCOC(=O)C1(Cc2ccccc2C)CCCN(S(C)(=O)=O)C1` (stereo unspecified) has a max response of 2.45%. With `COC(=O)COc1ccc2c(c1C)O/C(=C\c1ccco1)C2=O` the max response was 8.5%. Molecule `O=C(COC(=O)c1ccc(S(=O)(=O)N2CCc3ccccc3C2)cc1)NC(=O)NCc1ccco1` has a max response of 6.51%. In the case of `C/C(=N\NC(=O)CC(C)C)c1c(C(F)(F)F)[nH]n(-c2nc3ccccc3s2)c1=O`, the max response is reported as 35.6% (active). Molecule `Cc1cc(=O)[nH]c(S)c1C#N` has a max response of -1.97%. Molecule `Cc1ccc(S(=O)(=O)Nc2nc3ccccc3s2)cc1[N+](=O)[O-]` has a max response of -1.91%. `Cc1ccc(-c2nnc(Nc3ccc(C(=O)N(C)C)cc3)c3ccccc23)cc1S(N)(=O)=O` gave a max response of -2.16%. For `C=C(C)CSc1nc(N)c2c3c(sc2n1)CCC3`, the max response was 18.4% (active). `O=S(=O)(NC1CCCCC1N1CCN(c2ccccc2F)CC1)c1ccccc1` (stereo unspecified) gave a max response of 7.38%. In the case of `O=C(NCCOc1ccccc1)c1ccccc1`, the max response is reported as 68.1% (active). Work on `C=CCC1(CC=C)CCCN1C(=O)c1cc(COc2ccc(-n3cncn3)cc2)on1` yielded a max response of 7.87%. In the case of `CC(C)COP(=O)(c1ccc(N(C)C)cc1)C(Nc1ccccc1)c1cccnc1` (stereo unspecified), the max response is reported as -7.16%. `C=CCN(Cc1nc(-c2cc(OC)c3c(c2)OCO3)oc1C)C1CCS(=O)(=O)C1` (stereo unspecified) gave a max response of -2.18%. With `Cc1ccc(N=Cc2c(O)cc(C)oc2=O)c(C)c1` the max response was -0.907%. Molecule `COc1ccc(CNC(=O)Cc2ccc(-c3ccccc3)cc2)cc1OC` has a max response of -3.24%. For `O=C(O)/C=C\C(=O)Nc1ccc(OCc2ccccc2)cc1`, the max response was 21.5%. In the case of `O=C(CSc1nc2ccccc2o1)N/N=C/c1ccccc1C(=O)O`, the max response is reported as 13.7% (active). `COc1ccc(C(=O)O/N=C(\N)Cc2ccc(Cl)cc2Cl)cc1OC` gave a max response of 4.82%. `O=C(NCc1ccco1)C(=O)c1cn(CC(=O)N2CCCCCC2)c2ccccc12` gave a max response of 2.39%. Work on `CCN(CC)CCn1cnc2c1c(=O)[nH]c(=O)n2Cc1ccccc1` yielded a max response of -9.18%. For `COc1ccc(C(=O)NC(=S)NNC(=O)CCc2ccccc2)cc1`, the max response was 10.3%. `COC(=O)c1sccc1NC(=O)c1ccc(Cl)cc1` showed a max response of -0.926%. With `C/C(=N\NC(=O)c1ccc(C)cc1)C1C(=O)c2ccccc2C1=O` the max response was 23.4% (active). Molecule `O=C(Nc1ccc(-c2csc(Nc3cccc(C(F)(F)F)c3)n2)cc1)c1cccc(C(F)(F)F)c1` has a max response of -4.63%. Work on `O=C1C2CCCN2C(=O)N1CCCCN1CCN(c2cccc(C(F)(F)F)c2)CC1` (stereo unspecified) yielded a max response of -0.302%. Molecule `CC(C)OCCCNC(=S)N1CCC(C(=O)c2ccc3c(c2)OCCO3)CC1` has a max response of -2.67%. Work on `Cc1cc(C)c2nc(N(CCN(C)C)C(=O)/C=C/c3cccs3)sc2c1` yielded a max response of -3.7%. For `O=C(CNC(=O)c1ccccc1F)c1ccc(Br)cc1`, the max response was 57.7% (active). `Cc1cc(S(=O)(=O)Nc2ccc(C(=O)NCC(c3ccco3)N3CCCC3)cc2)ccc1F` (stereo unspecified) showed a max response of 0.909%. `CC(=O)c1cc2c(cc1NC(=O)Cn1nc(-c3ccc(F)cc3)ccc1=O)OCO2` showed a max response of 0.865%. In the case of `COc1ccc(CCNC(=O)CN(C)S(=O)(=O)c2ccc3nc(C)sc3c2)cc1OC`, the max response is reported as -1.23%. In the case of `COc1ccc(NC(=O)c2cccc3c2C(=O)N(CC2CCCO2)C3)cc1OC` (stereo unspecified), the max response is reported as 1.17%. With `COc1ccc(CC(=O)N2N=C(C)CC2(O)C(F)(F)F)cc1` (stereo unspecified) the max response was 15.5%. For `O=C1c2ccccc2C(=O)N1CCc1nn[nH]n1`, the max response was -3.78%. In the case of `CCOC(=O)CSc1nc2ccc(C)cc2[nH]1`, the max response is reported as 17% (active). In the case of `CC(C)c1nc2cc(C(=O)NC(C)c3cnn(C)c3)ccc2o1` (stereo unspecified), the max response is reported as 16.9% (active). For `Cc1cccn2c(=O)c3cc(C(=O)NC4CCCCC4)sc3nc12`, the max response was 7.47%. Molecule `CC(=O)c1cc(CN2CCC(C(=O)Nc3cccc(-c4cscn4)c3)CC2)cs1` has a max response of 1.1%. With `Cc1cc(-n2nc(C)cc2C)n2ncc(-c3ccccc3)c2n1` the max response was 42.3% (active).
